In PubChem BioAssay (NCATS):
Values without a mark were called inactive. Calls of active or inactive are those of the source. Calls follow the shape of the dose curve; as a rule, active = well fitted inhibition curve with a large enough effect; inconclusive = small, poorly fitted or top-dose-only effect; inactive = flat fitted curve, though single readings scatter.

What follows are compounds tested against ATP-dependent DNA helicase Q1 (Homo sapiens) (UniProt P46063) (assay: qHTS Validation Assay for Inhibitors of RecQ-Like Dna Helicase 1 (RECQ1) (AID 2353;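 as to activity change, negative = inhibition: plate controls were DMSO vehicle for no effect and enzyme-free control for full effect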)). Conditions: recombinant RECQ1 helicase DNA unwinding assay; series mostly up to 25.6 µM; activity change, negative = inhibition: at the top concentration.
ATP-dependent DNA helicase Q1 (Homo sapiens), sequence (P46063 whole entry, looked up): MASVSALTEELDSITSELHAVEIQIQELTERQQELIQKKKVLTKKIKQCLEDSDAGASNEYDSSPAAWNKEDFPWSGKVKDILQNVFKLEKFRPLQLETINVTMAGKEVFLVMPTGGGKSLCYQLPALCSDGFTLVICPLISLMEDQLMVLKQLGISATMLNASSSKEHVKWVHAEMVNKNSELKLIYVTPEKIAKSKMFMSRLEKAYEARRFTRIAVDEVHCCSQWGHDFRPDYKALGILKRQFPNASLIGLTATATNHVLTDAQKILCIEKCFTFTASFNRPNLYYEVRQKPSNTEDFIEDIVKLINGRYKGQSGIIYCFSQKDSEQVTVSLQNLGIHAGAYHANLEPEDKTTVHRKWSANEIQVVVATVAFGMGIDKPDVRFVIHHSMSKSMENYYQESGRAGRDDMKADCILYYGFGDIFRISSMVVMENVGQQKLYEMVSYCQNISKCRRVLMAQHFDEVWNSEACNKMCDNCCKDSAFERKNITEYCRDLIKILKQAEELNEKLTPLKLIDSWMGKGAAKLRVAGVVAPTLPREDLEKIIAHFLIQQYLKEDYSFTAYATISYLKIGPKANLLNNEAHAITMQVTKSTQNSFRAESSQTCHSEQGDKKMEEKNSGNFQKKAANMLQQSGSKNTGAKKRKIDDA
Source text: Survival of cells and the faithful propagation of the genome depend on elaborate mechanisms of detecting and repairing DNA damage. Treatment of advanced cancer relies on radiation therapy or chemotherapy, which kill cancer cells by causing extensive DNA damage. It is often found, that cancer cells develop resistance to therapy through enhanced activity of DNA repair functions; this has led to an increased interest in developing drugs that interfere with DNA repair, which could sensitize cancer cells to conventional therapy.
This validation qHTS assay pertains to human RECQ1, which is important in resolving abnormal DNA structures formed during replication or homologous recombination. Shutting down the expression of RECQ1 leads to chromosomal instability and higher radiation sensitivity in cultured cells.
The validation assay was a fluorescence quenching based kinetic qHTS for RECQ1 Helicase DNA unwinding. The activity was measured as ATP-dependent separation of a 20-bp DNA duplex extended by 30-nt single-stranded tails (forked duplex). The forked DNA substrate was tagged with rhodamine fluorophore (carboxytetramethyl rhodamine, TAMRA) and BHQ-2 (Black Hole Quencher 2) dark quencher. Strand separation results in an increase in the fluorescence of TAMRA (excitation 525 nm, emission 598 nm). This substrate construct operates in a red-shifted region where very few compound library members have been noted to fluoresce (PubChem AIDs 593 and 594). An additional feature of the assay is the inclusion of 2.5 ug/ml poly (dIdC), to reduce interference by compounds such as DNA intercalators, a major source of false inhibitors.
Opher Gileadi, Structural Genomics Consortium, University of Oxford
Screening Center PI: Austin, C.P.
Screening Center: NIH Chemical Genomics Center [NCGC]
Three uL of reaction buffer (25 mM Tris-HCl (pH 8.0), 5 mM NaCl, 2 mM MgCl2, 1mM DTT, 0.01% Tween- 20, and 2.5 ug/ml poly(dI-dC), including enzyme (50 nM RECQ1T1), were dispensed into a 1536-well Greiner black assay plate via solenoid-valve based nanoliter dispensers. Compounds (23 nl each in columns 5-48) and control (23 nl each in column 2 as dose-response) were transferred via a Kalypsys pintool equipped with a 1536-pin array. The plates were incubated for 15 min at room temperature, and then 1 ul of substrates (200 nM DNA and 2 mM ATP, final concentrations) was added to start the reaction. The plate was transferred into a ViewLux high-throughput CCD imager where the reaction progress was measured in a discontinuous kinetic mode (two reads spaced 2 hours apart, with intermediate room temperature incubation of the covered assay plate) by using standard red-fluorescence optics (excitation filter 525 nm, emission filter 598 nm). Enzyme-free and vehicle (DMSO) controls were included for signal normalization.
Potency is read from the fitted curve at half-maximal effect.

SMILES	activity change, negative = inhibition [%]	Potency
OC(CN1CCN(c2cccc(Cl)c2)CC1)C(c1ccccc1)c1ccccc1 (centres undefined)	-12.1	
CC1(C)NC(=O)N(c2ccc([N+](=O)[O-])c(C(F)(F)F)c2)C1=O	-6.38	
O=c1cc(N2CCOCC2)oc2c(-c3ccccc3)cccc12	0.762	
COc1cc2nc(N3CCN(C(=O)C4CCCO4)CC3)nc(N)c2cc1OC (centres undefined)	9.62	
O=C1NC(=O)C(c2ccccc2[N+](=O)[O-])=C1Nc1ccc(O)c(Cl)c1	2.1	
Oc1ccc(-c2nc(-c3ccc(F)cc3)c(-c3ccncc3)[nH]2)cc1	-6.68	
Cc1c(OCC(F)(F)F)ccnc1CS(=O)c1nc2ccccc2[nH]1 (centres undefined)	-3.43	
NNc1nncc2ccccc12	2.81	
CC(=O)N1CCN(c2ccc(OC[C@H]3CO[C@](Cn4ccnc4)(c4ccc(Cl)cc4Cl)O3)cc2)CC1	0.416	
NC(=NCc1ccccc1)NC(=O)c1nc(Cl)c(N)nc1N	24.8	
O=C(NCC1CCCCN1)c1cc(OCC(F)(F)F)ccc1OCC(F)(F)F (centres undefined)	-3.32	
O=c1c(O)c(-c2cc(O)c(O)c(O)c2)oc2cc(O)cc(O)c12		0.891 µM (active)
O=C(O)c1cccnc1Nc1cccc(C(F)(F)F)c1	3.6	
O=C(c1ccccc1)c1ccc2n1CCC2C(=O)O (centres undefined)	2.04	
Cc1cc(O)c2c(c1)C(=O)c1cc(O)cc(O)c1C2=O	-9.98	
NCCCCNCCCN	1.77	
O=c1ccc2ccc(O)c(O)c2o1	-20.2	

SMILES	activity change, negative = inhibition [%]	Potency
C[C@@H](N)C1CCC(C(=O)Nc2ccncc2)CC1 (some centres undefined)	-3.27	
O=c1c(O)c(-c2ccc(O)cc2O)oc2cc(O)cc(O)c12	-22.4	
Nc1nc(OCc2ccccc2)c2[nH]cnc2n1	-2.12	
Cc1nc2n(c(=O)c1CCN1CCC(c3noc4cc(F)ccc34)CC1)CCCC2	6.62	
CC1(C)C(=O)N(CCN2CCC(C(=O)c3ccc(F)cc3)CC2)c2ccccc21	-1.78	
COc1ccc2cc([C@H](C)C(=O)O)ccc2c1	-3.12	
O=C1c2ccccc2-c2n[nH]c3cccc1c23	3.33	
CCN(CC)C(=S)SSC(=S)N(CC)CC	-2.49	
Cc1cccc(C#Cc2ccccc2)n1	0.216	
COc1ccccc1N1CCN(CCN(C(=O)C2CCCCC2)c2ccccn2)CC1	-0.957	
O=C1c2c(O)cc(O)cc2OC(c2ccc(O)c(O)c2)C1O (centres undefined)	-12.3	
O=Nc1c(-c2c(O)[nH]c3cc(Br)ccc23)[nH]c2ccccc12	-21.4	
CN(C)CCCC1(c2ccc(F)cc2)OCc2cc(C#N)ccc21 (centres undefined)	1.22	
CNC[C@H](O)c1ccc(O)c(O)c1	0.689	
C[C@H](Cc1ccc(O)c(O)c1)[C@@H](C)Cc1ccc(O)c(O)c1		11.2 µM (active)
O=C(CCc1ccc(O)cc1)c1c(O)cc(O)cc1O	-0.724	
CC(=O)O[C@H]1C(=O)[C@@]2(C)C([C@H](OC(=O)c3ccccc3)[C@]3(O)C[C@H](OC(=O)[C@H](O)[C@@H](NC(=O)c4ccccc4)c4ccccc4)C(C)=C1C3(C)C)[C@]1(OC(C)=O)CO[C@@H]1C[C@@H]2O (some centres undefined)	-8.28	
